From PubChem BioAssay come the findings set out here.

A short description of experiment [1]: small molecules captured by biotinylated probe aFSTL3 – biochemical, small-molecule microarray, fluorescence 635/667, stem cell growth factor project, primary screen (AID 1064).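 Note: measures binding of the biotinylated anti-FSTL3 antibody to printed compounds.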 The note with it: higher = more signal.
Experiment [2] is described as follows: binders from COS7 lysate, DM2A8 probe, primary screen, torsin A project, cell lysate, small-molecule microarray, fluorescence 635/667 (AID 1065). The note with it: higher = more signal, COS7 lysate expressing mutant human TOR1A.
A short description of experiment [3]: small molecules captured by biotinylated probe aFGF2 – biochemical, small-molecule microarray, fluorescence 635/667, stem cell growth factor project, primary screen (AID 1067).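 Note: measures binding of biotinylated aFGF2 protein to printed compounds on slides; z-score merges feature fluorescence and signal-to-noise across triplicate slides.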 Particulars: higher = more signal.
Experiment [4] is described as follows: small molecules captured by biotinylated probe aFGF10 – biochemical, small-molecule microarray, fluorescence 635/667, stem cell growth factor project, primary screen (AID 1071).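 Note: score merges 667 nm spot intensity and signal to noise from triplicate slides.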 Particulars: higher = more signal.
For experiment [5], the target named is Neurogenic locus notch homolog protein 2 (Homo sapiens) (UniProt Q04721). Kind of experiment: small molecules binding Notch2 protein – biochemical, small-molecule microarray, 635 nm fluorescence, stem cell growth factors, primary screen (AID 1073). The note with it: higher = more signal.
For experiment [6], the target named is Pro-neuregulin-1, membrane-bound isoform (Homo sapiens) (UniProt Q02297). Kind of experiment: small molecules binding neuregulin-1 protein – biochemical, small-molecule microarray, fluorescence 635/667, psychiatric disease protein project, primary screen (AID 1075).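 Note: score combines 667 nm spot fluorescence with signal to noise.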 Particulars: NRG1 binding, 635 nm fluorescence, higher = more signal.
Experiment [7] relates to Neuregulin-1 EGF-like domain. The experiment is described as follows: small molecules binding NRG1 EGF domain – biochemical, small-molecule microarray, 635 nm fluorescence, primary screen (AID 1081).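 Note: binding of the protein to compounds printed on small-molecule microarray slides.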 Particulars: higher = more signal.
Experiment [8] can be described thus: FRG1 expression reporter modulators in myotubes – cell-based, C2C12 myotubes, firefly/Renilla luciferase, luminescence, FRG1 inhibition for FSHD, primary screen (AID 1084). The note with it: FRG1 promoter luciferase, higher = more signal, called active from +8 up or from −8 down.
Experiment [9] can be described thus: small molecules captured by biotinylated probe aFST – biochemical, small-molecule microarray, fluorescence 635/667, stem cell growth factor project, primary screen (AID 1086).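 Note: score merges 667 nm fluorescence with signal-to-noise of each printed compound spot.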 The note with it: higher = more signal.
Experiment [10] is described as follows: binders of probe aHhip on microarray, primary screen, stem cell growth factor project, biochemical, small-molecule microarray, fluorescence 635/667 (AID 1087).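 Note: score merges spot fluorescence at 667nm with spot signal to noise ratio.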 The note with it: higher = more signal.
The test system of experiment [11] is PRMT1 (protein arginine N-methyltransferase 1). Kind of experiment: small molecules binding arginine methyltransferase PRMT1 – biochemical, small-molecule microarray, 635 nm fluorescence, primary screen (AID 1088).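 Note: binding of Prmt1 protein to compounds spotted on small-molecule microarray slides.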 Particulars: higher = more signal.
The nature of experiment [12]: growth effects on S. cerevisiae YJM789 – YJM789 clinical isolate, OD600, 24 h, basal, primary screen (AID 1089).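 Note: growth of clinical yeast isolate S. cerevisiae YJM 789 seeded 1000 cells per well; test concentration not given here.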 Particulars: higher = more signal, called active from +8 up or from −8 down.
The nature of experiment [13]: S. pombe growth modifiers, basal conditions – strain 972, OD600, 24 h, no modulator, primary screen (AID 1090).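 Note: basal condition with compound alone and no growth modifier present; test concentration not given here.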 The note with it: S. pombe 972 growth, higher = more signal, called active from +8 up or from −8 down.
Experiment [14] in a line: budding yeast growth modifiers under rapamycin – strain BY4716, OD600, 96 h, primary screen (AID 1091). Note: test concentration not given here. Particulars: S. cerevisiae BY4716 + rapamycin, higher = more signal, called active from +8 up or from −8 down.
For experiment [15], the target named is Torsin-1A-interacting protein 2 (Homo sapiens) (UniProt Q8NFQ8). Kind of experiment: small molecules binding lysate-expressed LULL1 – cell lysate, human LULL1 lysate, 635/667 nm fluorescence, primary screen (AID 1092).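 Note: score merges per-feature 667 nm fluorescence with signal-to-noise.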 The note with it: small-molecule microarray, hLULL1 lysate binding, 635 nm fluorescence; higher = more signal.
Experiment [16] can be described thus: optical density change of DRC41 E. coli – strain DRC41, OD650, 24 h, E. coli filamentation project, primary screen (AID 1093).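 Note: MC1000 strain lacking acrAB efflux and sulA so SOS filamentation is blocked; test concentration not given here.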 The note with it: E. coli DRC41 growth, higher = more signal, called active from +8 up or from −8 down.
Experiment [17] is described as follows: probe aLefty2 binding to arrayed compounds – biochemical, biotinylated probe, 635/667 nm fluorescence, primary screen (AID 1094).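 Note: score merges spot fluorescence near 667 nm with spot signal-to-noise ratio.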 Particulars: small-molecule microarray, higher = more signal.
Experiment [18] concerns Noggin (protein binding on small-molecule microarray). The experiment is described as follows: small molecules binding Noggin protein – biochemical, 635/667 nm fluorescence, primary screen (AID 1095).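 Note: score merges 667 nm feature fluorescence with signal to noise over triplicate slides.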 Particulars: 635 nm fluorescence, higher = more signal.
Experiment [19] has as its target Neurogenic locus notch homolog protein 3 (Homo sapiens) (UniProt Q9UM47). The experiment is described as follows: small molecules binding NOTCH3 protein – biochemical, 635/667 nm fluorescence, primary screen (AID 1096). The note with it: small-molecule microarray, 635 nm fluorescence, higher = more signal.
The nature of experiment [20]: probe aEGFR binding to arrayed compounds – biochemical, biotinylated probe, 635/667 nm fluorescence, primary screen (AID 1097).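 Note: probe is a biotinylated anti-EGFR antibody binding compounds printed on slides; score combines fluorescence near 667 nm and signal to noise of each spot.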 Particulars: small-molecule microarray, higher = more signal.

Active and inactive are the calls of the source.

Sequence of Pro-neuregulin-1, membrane-bound isoform (Homo sapiens) (Q02297 whole entry, looked up, the tested form may be a part, canonical isoform): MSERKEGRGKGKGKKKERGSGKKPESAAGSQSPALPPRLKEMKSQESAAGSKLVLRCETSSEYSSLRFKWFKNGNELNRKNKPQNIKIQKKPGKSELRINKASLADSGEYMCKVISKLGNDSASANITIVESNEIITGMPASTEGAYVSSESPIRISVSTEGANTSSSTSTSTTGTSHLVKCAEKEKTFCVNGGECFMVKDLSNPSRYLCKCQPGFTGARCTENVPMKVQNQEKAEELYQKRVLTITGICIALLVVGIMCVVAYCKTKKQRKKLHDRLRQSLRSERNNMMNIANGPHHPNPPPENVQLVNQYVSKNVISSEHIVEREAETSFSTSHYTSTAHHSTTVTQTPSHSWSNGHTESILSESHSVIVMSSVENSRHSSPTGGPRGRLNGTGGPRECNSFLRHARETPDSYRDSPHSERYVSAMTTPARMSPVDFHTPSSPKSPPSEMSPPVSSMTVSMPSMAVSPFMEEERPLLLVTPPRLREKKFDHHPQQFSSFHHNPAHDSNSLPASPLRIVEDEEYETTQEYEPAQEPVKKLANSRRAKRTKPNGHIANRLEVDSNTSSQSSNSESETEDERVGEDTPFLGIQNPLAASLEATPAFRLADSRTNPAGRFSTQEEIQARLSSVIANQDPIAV
Sequence of Neurogenic locus notch homolog protein 2 (Homo sapiens) (Q04721 whole entry, looked up, canonical isoform): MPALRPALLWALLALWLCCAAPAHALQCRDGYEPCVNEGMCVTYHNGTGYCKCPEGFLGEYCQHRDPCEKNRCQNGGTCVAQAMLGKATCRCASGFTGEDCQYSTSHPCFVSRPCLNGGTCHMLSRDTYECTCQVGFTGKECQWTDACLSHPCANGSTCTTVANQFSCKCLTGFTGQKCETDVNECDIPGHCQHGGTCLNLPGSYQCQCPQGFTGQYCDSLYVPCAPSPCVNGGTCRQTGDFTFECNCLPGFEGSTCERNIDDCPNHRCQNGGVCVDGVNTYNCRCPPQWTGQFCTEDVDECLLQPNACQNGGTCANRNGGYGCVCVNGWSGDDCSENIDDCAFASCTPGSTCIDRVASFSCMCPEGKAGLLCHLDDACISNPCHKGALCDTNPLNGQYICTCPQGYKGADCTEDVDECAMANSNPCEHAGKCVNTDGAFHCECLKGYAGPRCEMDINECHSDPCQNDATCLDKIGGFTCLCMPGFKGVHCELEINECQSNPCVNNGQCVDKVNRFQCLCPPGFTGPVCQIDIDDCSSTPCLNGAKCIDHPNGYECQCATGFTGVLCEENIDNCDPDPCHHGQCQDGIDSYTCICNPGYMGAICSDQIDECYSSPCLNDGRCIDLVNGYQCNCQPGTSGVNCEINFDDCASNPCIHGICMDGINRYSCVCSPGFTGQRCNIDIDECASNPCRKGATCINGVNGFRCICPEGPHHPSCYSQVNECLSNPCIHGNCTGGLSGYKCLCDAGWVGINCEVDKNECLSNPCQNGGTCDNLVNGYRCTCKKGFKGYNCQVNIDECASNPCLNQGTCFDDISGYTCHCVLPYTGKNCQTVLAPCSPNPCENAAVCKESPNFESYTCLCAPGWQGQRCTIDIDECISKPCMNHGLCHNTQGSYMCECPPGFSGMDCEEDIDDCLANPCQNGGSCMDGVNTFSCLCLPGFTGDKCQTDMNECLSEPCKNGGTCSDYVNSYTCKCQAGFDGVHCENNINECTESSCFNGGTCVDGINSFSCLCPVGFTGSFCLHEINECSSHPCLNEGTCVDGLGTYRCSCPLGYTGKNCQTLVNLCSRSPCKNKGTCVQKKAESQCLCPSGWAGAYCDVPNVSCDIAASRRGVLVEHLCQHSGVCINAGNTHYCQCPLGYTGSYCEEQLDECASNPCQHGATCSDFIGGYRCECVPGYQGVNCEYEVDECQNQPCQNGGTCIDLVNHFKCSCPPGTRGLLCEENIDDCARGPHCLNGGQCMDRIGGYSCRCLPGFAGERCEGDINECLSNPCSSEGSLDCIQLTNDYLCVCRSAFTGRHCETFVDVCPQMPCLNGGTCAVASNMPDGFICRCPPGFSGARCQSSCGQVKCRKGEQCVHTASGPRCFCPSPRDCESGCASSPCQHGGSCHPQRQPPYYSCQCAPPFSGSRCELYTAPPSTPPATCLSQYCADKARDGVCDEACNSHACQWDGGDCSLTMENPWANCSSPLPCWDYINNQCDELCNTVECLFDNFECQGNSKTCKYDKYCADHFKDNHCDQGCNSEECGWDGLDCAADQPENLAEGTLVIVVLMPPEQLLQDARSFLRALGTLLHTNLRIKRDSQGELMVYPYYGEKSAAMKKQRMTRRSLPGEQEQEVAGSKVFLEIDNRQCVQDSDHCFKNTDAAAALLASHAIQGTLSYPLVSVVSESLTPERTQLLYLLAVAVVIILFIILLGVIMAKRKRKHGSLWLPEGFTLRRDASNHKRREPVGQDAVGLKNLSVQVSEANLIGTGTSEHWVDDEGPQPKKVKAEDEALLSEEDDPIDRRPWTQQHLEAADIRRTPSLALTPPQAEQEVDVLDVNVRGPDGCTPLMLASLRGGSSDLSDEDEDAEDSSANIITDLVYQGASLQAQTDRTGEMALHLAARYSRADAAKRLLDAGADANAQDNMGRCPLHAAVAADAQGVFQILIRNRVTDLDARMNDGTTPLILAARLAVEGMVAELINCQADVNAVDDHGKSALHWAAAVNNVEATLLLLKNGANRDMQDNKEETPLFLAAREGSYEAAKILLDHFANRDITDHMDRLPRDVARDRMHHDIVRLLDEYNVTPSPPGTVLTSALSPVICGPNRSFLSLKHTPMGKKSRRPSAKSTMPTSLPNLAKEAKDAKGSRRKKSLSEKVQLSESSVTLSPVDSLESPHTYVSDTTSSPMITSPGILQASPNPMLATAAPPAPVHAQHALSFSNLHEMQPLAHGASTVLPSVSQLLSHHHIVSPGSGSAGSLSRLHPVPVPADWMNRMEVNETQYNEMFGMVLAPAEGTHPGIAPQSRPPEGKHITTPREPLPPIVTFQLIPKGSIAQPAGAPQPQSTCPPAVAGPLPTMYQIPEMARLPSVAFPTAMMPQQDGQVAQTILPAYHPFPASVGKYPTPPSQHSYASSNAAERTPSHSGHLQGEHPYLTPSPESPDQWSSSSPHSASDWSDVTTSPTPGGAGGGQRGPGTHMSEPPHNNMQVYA
Sequence of Torsin-1A-interacting protein 2 (Homo sapiens) (Q8NFQ8 whole entry, looked up): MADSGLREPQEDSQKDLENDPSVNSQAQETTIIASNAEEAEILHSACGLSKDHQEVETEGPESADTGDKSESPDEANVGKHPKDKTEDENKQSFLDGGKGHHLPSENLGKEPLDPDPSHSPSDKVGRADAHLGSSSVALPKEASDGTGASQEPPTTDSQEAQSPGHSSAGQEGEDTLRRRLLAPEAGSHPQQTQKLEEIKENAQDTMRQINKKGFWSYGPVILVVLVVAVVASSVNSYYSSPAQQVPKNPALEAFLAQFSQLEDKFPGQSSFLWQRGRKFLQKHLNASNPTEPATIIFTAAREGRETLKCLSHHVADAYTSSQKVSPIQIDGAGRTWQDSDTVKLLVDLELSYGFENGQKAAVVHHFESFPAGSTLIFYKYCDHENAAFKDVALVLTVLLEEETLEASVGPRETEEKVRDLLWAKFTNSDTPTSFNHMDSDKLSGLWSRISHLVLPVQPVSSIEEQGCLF

Take `CC(C)C(O)C1C=CC2C(=O)N(c3ccccc3)C(=O)C2N1Nc1ccc([N+](=O)[O-])cc1` (stereo not given): the composite z-score in experiment [1] is 0.549; in experiment [2], -0.0664; in [3], 0.0485; in [4], 0.569; in experiment [5], 0.951; in experiment [6], 1.34. Besides, the composite z-score is 0.8 in [7]; 0.886 in [9]; -0.214 in [10]; 0.118 in experiment [11]; 2.89 in [15]; 0.0827 in experiment [17]. In addition, the values for the composite z-score in experiment [18], in [19] and in [20] were -0.0213, 0.614 and 0.117, respectively. Besides, the z-score in experiment [8] is 1.07 (inactive); in [12] it was 0.307 (inactive); in [13], 0.815 (inactive); in [14], 0.834 (inactive); in experiment [16] it was 0.171 (inactive).
In the case of `NCCCCCCNC(=O)[C@@H]1C[C@@H]2C(=O)NCC(=O)N2[C@@H]1c1ccc(O)cc1`, the composite z-score is -0.175 in [1]; 0.853 in [2]; -0.14 in experiment [3]; 0.177 in experiment [4]; 0.571 in experiment [5]; 1.32 in [6]. The composite z-score in experiment [7] is 1.41; in [9], 0.703; in [10] it was -0.207; in [11] it was 1.56; in experiment [15], 1.01; in experiment [17], -0.0324. The composite z-score in [18] is 1.58; in [19], 1.07; in experiment [20] it was -0.0409. Moreover, the z-score in experiment [8] is 1.03 (inactive); in experiment [12], 0.0703 (inactive); in [13], 0.467 (inactive); in experiment [14] it was -0.129 (inactive); in experiment [16], 1.1 (inactive).
`O=C(c1ccccc1)N1C(=O)[C@@]2(Cc3ccccc31)N=C(c1ccc(OCCCO)cc1)O[C@H]2c1ccccc1`: the composite z-score came to 0.77 in experiment [1]; 0.686 in [2]; 0.15 in [3]; 0.663 in [4]; 1.17 in experiment [5]; 1.57 in experiment [6]. The composite z-score in [7] was 1.39; in experiment [9], 1.01; in experiment [10], 0.364; in [11], 1.55; in experiment [15], 2.59; in experiment [17] it was 0.384. Also, the composite z-score in experiment [18] stood at 0.487; in [19], 1.09; in experiment [20], 0.291. Further, the z-score in experiment [8] is -2.91 (inactive); in experiment [12] it was -0.26 (inactive); in experiment [13], -1.23 (inactive); in [14] it was 1.74 (inactive); in experiment [16], 0.0877 (inactive).
Consider `COC(=O)[C@@]1(Cc2ccccc2)N=C(c2ccc(OCCCO)cc2)O[C@H]1c1ccccc1`, for which the composite z-score is 0.348 in [1]; 0.0099 in experiment [2]; 0.0243 in [3]; 0.531 in [4]; -0.165 in [5]; 1.5 in experiment [6]. Moreover, the composite z-score in experiment [7] was 0.939; in experiment [9], -0.053; in [10], -0.169; in experiment [11], 1.31; in experiment [15] it was 2.05; in experiment [17] it was 0.116. The composite z-score was 0.0302 in [18], 0.107 in experiment [19] and -0.123 in [20]. Besides, the z-score in experiment [8] is -2.3 (inactive); in experiment [12] it was -0.774 (inactive); in experiment [13] it was -1.99 (inactive); in experiment [14], 3.21 (inactive); in experiment [16], 1.55 (inactive).
Regarding `CN1C(=O)C2C=CC(C(O)C3CC=CCC3)N(N(c3ccccc3)c3ccccc3)C2C1=O` (stereo not given), the composite z-score was 0.677 in [1]; -0.0811 in experiment [2]; 0.0247 in experiment [3]; -0.0455 in experiment [4]; 0.172 in [5]; -0.282 in experiment [6]. The composite z-score is 0.33 in experiment [7]; 0.408 in experiment [9]; -0.137 in [10]; -1.73 in experiment [11]; -0.0863 in [15]; 0.639 in experiment [17]. The composite z-score in [18] is -0.264; in experiment [19], 0.0898; in experiment [20], -0.0823. For the same molecule, the z-score was -0.654 (inactive) in [8]; 0.607 (inactive) in [12]; 1.7 (inactive) in experiment [13]; 1.01 (inactive) in experiment [14]; -0.843 (inactive) in [16].
